Glyco luc inh: increase of ERlucT glycosylation luciferase signal, primary screen, N-linked glycosylation inhibitor project, D54 ERlucT cells, luminescence, set 2. D54 ERlucT glycosylation luciferase reporter, 24 h; percent of 100 nM tunicamycin response. reporter increase, % at 12.5 µM. 360,000 tested, 0.23% active;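 active = mean luciferase reporter signal, scaled so untreated is 0 and the glycosylation-blocking control 100, at or above a set limit in every replicate; inconclusive = mean reaches the limit but not every replicate does; inactive = mean below the limit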;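 also: luciferase carries N-glycosylation sites so blocking glycosylation raises the light; 0% = median of neutral control wells and 100% = median of 100 nM tunicamycin wells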
Wnt act: Wnt/beta-catenin pathway activators, primary screen, cell-based, plate reader, single point | Wnt/beta-catenin reporter cell assay, activator | activation, % at 9.35 µM | 300,000 tested, 1.2% active | AID 743398, 2014; in the data active = activation above about 30%, passing the limit was not always enough; inconclusive = no clear call, values can overlap the other calls;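 also: 0% = neutral control wells and 100% = positive control wells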
NSD2 HMT inh: NSD2 histone methyltransferase inhibitors, primary screen, biochemical, AlphaScreen, single concentration, set 2; Histone-lysine N-methyltransferase NSD2 (Homo sapiens), O96028; 310,000 tested, 0.54% active; inhibition, % at 12.5 µM; NSD2 peptide methylation, 120 min; in the data active = inhibition above about 50%
Target sequence (O96028 whole entry, looked up): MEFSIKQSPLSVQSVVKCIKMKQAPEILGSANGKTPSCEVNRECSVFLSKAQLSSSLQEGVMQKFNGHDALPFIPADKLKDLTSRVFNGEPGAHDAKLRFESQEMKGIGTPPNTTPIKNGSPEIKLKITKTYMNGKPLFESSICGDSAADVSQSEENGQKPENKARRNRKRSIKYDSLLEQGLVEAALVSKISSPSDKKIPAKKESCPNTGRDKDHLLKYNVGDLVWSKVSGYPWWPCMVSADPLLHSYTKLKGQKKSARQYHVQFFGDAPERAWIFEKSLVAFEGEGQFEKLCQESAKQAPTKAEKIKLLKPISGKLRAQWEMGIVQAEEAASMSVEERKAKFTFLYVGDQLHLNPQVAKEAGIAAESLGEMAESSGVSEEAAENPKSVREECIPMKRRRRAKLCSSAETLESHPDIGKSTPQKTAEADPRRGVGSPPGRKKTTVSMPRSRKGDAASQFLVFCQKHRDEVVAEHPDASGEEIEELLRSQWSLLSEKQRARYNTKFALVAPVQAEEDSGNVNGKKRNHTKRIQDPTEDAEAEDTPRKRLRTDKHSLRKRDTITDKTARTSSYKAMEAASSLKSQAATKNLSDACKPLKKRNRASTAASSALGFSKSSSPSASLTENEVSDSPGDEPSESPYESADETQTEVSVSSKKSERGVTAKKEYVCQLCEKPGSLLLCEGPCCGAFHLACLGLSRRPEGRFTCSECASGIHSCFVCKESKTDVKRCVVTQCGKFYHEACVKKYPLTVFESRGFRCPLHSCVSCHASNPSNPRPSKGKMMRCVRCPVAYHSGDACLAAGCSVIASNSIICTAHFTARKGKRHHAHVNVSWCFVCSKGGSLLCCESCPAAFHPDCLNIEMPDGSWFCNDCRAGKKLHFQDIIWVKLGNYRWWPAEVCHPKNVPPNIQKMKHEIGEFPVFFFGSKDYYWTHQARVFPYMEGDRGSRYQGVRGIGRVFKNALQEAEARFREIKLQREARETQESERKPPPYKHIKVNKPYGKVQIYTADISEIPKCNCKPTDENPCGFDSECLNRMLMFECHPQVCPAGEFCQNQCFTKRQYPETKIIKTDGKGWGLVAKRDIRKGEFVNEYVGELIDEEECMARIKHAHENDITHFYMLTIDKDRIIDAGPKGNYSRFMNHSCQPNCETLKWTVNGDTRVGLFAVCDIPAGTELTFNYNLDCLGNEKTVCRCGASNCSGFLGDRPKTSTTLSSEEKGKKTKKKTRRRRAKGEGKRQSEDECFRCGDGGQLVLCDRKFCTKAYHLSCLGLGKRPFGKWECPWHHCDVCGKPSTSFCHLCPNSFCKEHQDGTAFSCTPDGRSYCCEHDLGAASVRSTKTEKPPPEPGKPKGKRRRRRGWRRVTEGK
MITF TRPM1 inh: inhibitors of MITF-dependent TRPM1 promoter reporter, primary screen, cell-based, SK-MEL-5, single point, luciferase. SK-MEL-5 TRPM1 promoter luciferase, 24 h. inhibition, % at 12.5 µM. 330,000 tested, 0.83% active;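 active = mean inhibition across replicates of 60% or more, whatever share of single replicates reaches that level; inconclusive = some that reach 60%, reason not given; inactive = mean inhibition across replicates below 60%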
MITF TRPM1 HTS: activators of MITF-driven TRPM1 promoter reporter, primary screen, cell-based, SK-MEL-5, luciferase, single point; AID 588334, 2011; SK-MEL-5 TRPM1-promoter luciferase, 24 h; % of positive control, neutral wells = 0; activation, % at 12.5 µM; 300,000 tested, 0.75% active;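 active = mean activation of at least 80% with every replicate also reaching 80%; inconclusive = mean reaches 80% but some replicate falls short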;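 also: 0% = neutral control wells and 100% = parthenolide positive control wells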
PfHsp90 yeast 2: growth inhibition of PfHsp90-expressing yeast, primary screen, antimalarial PfHsp90 inhibitor project, S. cerevisiae, BacTiter-Glo luminescence, single point, set 2 | BacTiter-Glo ATP, 48 h; yeast lacking PDR1 and PDR3 efflux regulators | inhibition, % at 9.4 µM | 310,000 tested, 0.32% active | AID 504621, 2011;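 active = every replicate shows inhibition above about 80%, whatever the replicate mean, limit read from the data; inconclusive = mean inhibition reaches the set limit but some replicate falls short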;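 also: 0% = DMSO neutral controls and 100% = 20 µM radicicol positive controls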
Starred values were filed as active, the others as inactive; ? = inconclusive; nt = no result given; ! = not confirmed by another sample. The list is not random: actives were taken first. Their share in the collection is about 2.9%.

SMILES	Glyco luc inh	Wnt act	NSD2 HMT inh	MITF TRPM1 inh	MITF TRPM1 HTS	PfHsp90 yeast 2
Cc1ccccc1N(CC(=O)Nc1ccccc1C(=O)NCc1ccco1)S(=O)(=O)c1ccccc1	4	nt	nt	-5	4	-6
COC(=O)c1sc(-c2ccccc2)cc1NC(=O)c1ccccc1	1	-3	1	-7	11	-32
C=CCn1c(COc2ccc(C)cc2)nnc1SCC(=O)c1ccc(-c2ccccc2)cc1	nt	nt	0	nt	nt	nt
Cc1ccc(-n2c(SCC(=O)c3ccccc3Br)nnc2-c2ccncc2)cc1	nt	nt	1	nt	nt	nt
COc1cc(C=O)ccc1OCc1ccc(Cl)nc1	-4	38*	2	-67	64	nt
Cc1cccc(NC(=O)c2n[nH]c([N+](=O)[O-])c2Br)c1C	-9	45*	-20	-76	79	6
C[C@H](O)[C@@H]1C(=O)N2CCc3c([nH]c4c(-c5ccccc5)cccc34)[C@@H]2C[C@@H]1N(C)C(=S)NCCc1ccccc1	nt	-6	nt	nt	nt	nt
O=S(=O)(O)c1cc(O)c2ccc(Nc3ccccc3)cc2c1	0	-7	105*	8	-7	nt
COC(=O)C(Cc1c[nH]c2ccccc12)NC(=O)c1ccc2nc[nH]c2c1 (stereo not given)	-1	36*	2	-46	39	-2
C#CCOCCOCCOCCNc1nc(N2CCN(C(=O)CCCCCCCCCCNC(=O)[C@H]([C@@H](C)CC)n3cc(CCCCN=C(N)N)nn3)CC2)nc(N2CCN(C(=O)CCCCCCCCCCNC(=O)[C@@H]([C@H](C)O)n3cc(C)nn3)CC2)n1	-11	nt	nt	65*	-66	28
COc1cccc(Cn2cc(COC(=O)N3CCOCC3)nn2)c1	nt	nt	-1	nt	nt	nt
O=C(CCCCl)NC1=NN(c2ccccc2)C(=O)C1	0	18	2	0	-2	-1
Nc1c(C(=O)Nc2ccc3c(c2)OCCO3)nnn1CCc1ccccc1	18	12	nt	-17	12	1
O=C(/C=C/C=C/c1ccccc1)c1ccco1	15	40*	5	-8	16	-12
CCC(=O)NC(c1ccc(Cl)cc1Cl)c1ccc2cccnc2c1O (stereo not given)	-10	4	-2	57	-57	111*
COc1cccc2c1OC1(CCN(C(C)C)CC1)N1N=C(c3cccnc3)CC21 (stereo not given)	-1	34*	0	-10	nt	-11
Oc1c(C=Nc2cccnc2)sc2ccccc12	2	nt	-10	-11	8	12
Cc1ccc(/C=N\Nc2nc3ccc(Cl)cc3[nH]2)o1	-2	68*	-2	-38	39	15
CC1CCCCC12NC(=O)N(CC(=O)NCc1ccco1)C2=O (stereo not given)	-2	-2	0	2	-2	-18
COc1cc2c(cc1OC)C(C)N(C(=O)Nc1ccccc1)CC2 (stereo not given)	35*	1	-2	24	-27	-15
O=C(CN(c1cccc(C(F)(F)F)c1)S(=O)(=O)c1ccc(Cl)c([N+](=O)[O-])c1)NCc1ccccc1	1	4	-2	12	-10	-5
O=C(NCCO)c1ccc2c3n(nc2c1)-c1ccc(Cl)cc1CO3	2	51*	nt	-81	84*	6
S=C(c1ccc(-c2ccc(Cl)cc2Cl)o1)N1CCCCC1	-5	27	10	-57	60	9
COC(=O)CC#C[C@@H](C)[C@H](NS(=O)(=O)c1ccc(C)cc1)C(C)(C)C	nt	-1	0	nt	nt	nt
CC(=O)Nc1sc(N/N=C/c2ccc(O)cc2)nc1-c1ccc(C)cc1	2	10	3	-7	-1	22
SMILES	Glyco luc inh	Wnt act	NSD2 HMT inh	MITF TRPM1 inh	MITF TRPM1 HTS	PfHsp90 yeast 2
Cc1cc(C)n(-c2nnc3c4ccccc4n(C)c3n2)n1	-2	48*	0	-42	nt	4
C=CCn1c(COc2ccccc2)nnc1SCC(=O)Nc1ccc(Oc2ccccc2)cc1	nt	nt	-1	nt	nt	nt
CCN(CC)CCC(=O)N1C/C(=C/c2ccccc2)C(=O)/C(=C\c2ccccc2)C1	-17	-8	39	nt	-106	-6
CN(C(=O)c1cc2c(s1)-c1ccccc1S(=O)(=O)C2)c1ccccc1	2	7	1	-9	8	7
Fc1ccc(OCc2cc(-c3ccccc3)no2)cc1	-1	30	-1	-95	100*	7
Cc1ccc(CN[C@@H]2CC[C@@]34CCCN3C(=O)CCC[C@H]4C2)o1	nt	nt	-2	nt	nt	nt
CC(Cc1ccccc1)N/C=C1\CC(=O)NC1=O (stereo not given)	2	nt	-1	8	-10	-39
Nc1c(C(=O)c2ccc(Cl)cc2)sc2nc3c(cc12)CCC3	-8	-3	-1	-135	152*	-10
O=C(/C=C/c1ccc(Br)o1)Nc1nccs1	1	43*	1	-54	52	-22
CCCCCCn1ccc(=N)cc1	-3	nt	-1	19	-19	11
COC(=O)C(C)N1C(=O)S/C(=C/c2cc(C)n(C(C)C)c2C)C1=O (stereo not given)	-7	38*	9	-83	86*	66
CC(=O)NC(c1ccc(Cl)cc1)c1ccc2cccnc2c1O (stereo not given)	-9	0	38	55	nt	114*
CC(C)(C)c1ccc(/C=C/C(=O)N2CCCCC2)cc1	-4	33*	-1	-105	101*	13
O=C1C(Cl)=C(N2CCCCC2)C(=O)C(Cl)=C1c1cnc(N2CCCCC2)s1	-13	nt	nt	101*	-101	15
CCCC12CN3CCN(CC(C3)/C1=N\NC(=O)c1ccccc1N)C2	1	37*	-5	7	-4	-2
COc1cccc2c1-c1c(O)cccc1C2=O	2	-1	-3	8	-5	2
COc1ccc(OC)c2sc(N(CCN(C)C)C(=O)/C=C/c3cccs3)nc12	-10	-2	-5	67*	-66	10
CC(=O)N1C[C@@H](CO)[C@@H](N(C)C(=O)C2CCCCC2)C[C@H]1c1ccccc1	0	-1	nt	nt	nt	nt
CN=C(c1ccc(C)cc1)n1c(=S)nc(-c2ccc(C)cc2)n(C)c1=S	-2	55*	-4	-1	2	6
CSc1ccc(-c2nnn(Cc3ccc(C)cc3)n2)cc1	0	nt	-24	-101	94*	-13
O=C(c1cc(-c2cccc(O)c2)on1)N1CCCCCC1	-8	37*	-7	-94	93*	-1
C(=Cc1c[nH]c2ccccc12)c1ccc2ccccc2n1	-18	5	nt	19	-20	nt
Cc1cc(C=C2C(=O)c3ccccc3C2=O)c(C)n1C	0	63*	2	-3	8	-23
CCOC(=O)C1(Cc2ccccc2)CCN(Cc2ccccc2[N+](=O)[O-])CC1	nt	nt	-2	nt	nt	nt
CC(=O)Nc1sc(C)c(C)c1C(=O)OCC(=O)N(CC(C)C)c1c(N)n(Cc2ccccc2)c(=O)[nH]c1=O	?	-20	-3	103*	-103	nt
CC(=O)c1c(C)[nH]c(C(=O)COC(=O)C2CC2)c1C	-1	2	4	-9	14	4
O=C(Nc1ccccc1N1CCOCC1)c1ccc2nc[nH]c2c1	27*	-2	-6	0	-9	-2
COc1cc(NC(=O)C2CCCN(S(=O)(=O)c3ccc(Br)s3)C2)cc(OC)c1 (stereo not given)	nt	nt	3	nt	nt	nt

High-throughput results: PubChem BioAssay, Broad Institute
